# In the library only some 1.2% were active in any assay of this set; here they are far more common.
# RGS7-Gao reg: regulators of human RGS7-Galphao interaction. P09471. Multiplexed bead flow cytometry, RGS7-Galphao binding; actives lie on both sides. 220,000 tested, 0.35% active. binding response (% of control), % at 10 µM; in the data active means binding response below about 49% or above about 150%; inconclusive means no clear call, values can overlap the other calls; inactive means in between;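 further: fluorescent Galphao held in activated GDP-AlF4 state binding bead-coupled RGS7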
# Target sequence (P09471 whole entry, looked up): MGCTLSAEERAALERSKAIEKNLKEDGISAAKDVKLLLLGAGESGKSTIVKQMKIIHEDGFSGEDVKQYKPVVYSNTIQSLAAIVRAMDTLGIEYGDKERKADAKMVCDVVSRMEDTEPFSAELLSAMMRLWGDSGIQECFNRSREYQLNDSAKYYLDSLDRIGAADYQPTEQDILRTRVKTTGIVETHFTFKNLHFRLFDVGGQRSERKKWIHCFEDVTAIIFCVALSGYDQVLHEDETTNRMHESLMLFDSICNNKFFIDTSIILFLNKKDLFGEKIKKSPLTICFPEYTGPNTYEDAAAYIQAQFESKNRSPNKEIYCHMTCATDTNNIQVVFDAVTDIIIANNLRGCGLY
# RGS8-Gao: modulates binding of RGS8 to human Galphao. multiplexed bead flow cytometry; actives lie on both sides. response (percent of control binding), % at 10 µM. 220,000 tested, 0.34% active. AID 1423; in the data active means response below about 60% or above about 140%; inactive means in between;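 further: Galphao activated as the GDP aluminium fluoride complex binding bead-coupled RGS8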
# RGS4-Gao reg: modulates binding of RGS4 to human Galphao; Multiplexed bead flow cytometry; actives lie on both sides; binding response (% of control), % at 10 µM; 220,000 tested, 0.33% active; in the data active means binding response below about 49% or above about 150%; inactive means in between;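 further: fluorescent Galphao activated with aluminum fluoride binding bead-coupled RGS4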
# RGS16-Gao HTS: modulates binding between human RGS16 and Galphao. O15492+P09471. bead-based flow cytometry RGS16-Galphao binding, fluorescence; actives lie on both sides. binding response (% of control), % at 10 µM. 220,000 tested, 0.38% active;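 further: Galphao activated by GDP with aluminum fluoride before binding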
# GSH bead fluor: compound fluoresces at 488/530 nm on GSH beads | GSH beads flow cytometry, compound fluorescence 488/530 nm; active compounds read high | fluorescence (KMESF) at 10 µM | 190,000 tested, 0.25% active | AID 1776; in the data active means fluorescence above about 89;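 further: glutathione beads carrying GST-tagged Bcl family fusion proteins plus one bare bead set; values are compound well signal with DMSO vehicle wells as background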
# Avidin fluor: avidin bead compound fluorescence profile; Avidin beads, compound fluorescence 488/530 nm, flow cytometry; active compounds read high; fluorescence (KMESF) at 10 µM; 220,000 tested, 0.38% active; AID 1775; in the data active means fluorescence above about 47
# RGS4-Gao HTS: modulates binding between human RGS4 and Galphao; RGS4–Galpha-o binding response, % at 10 µM; shares compounds with RGS16-Gao HTS; multiplexed bead flow cytometry, RGS–Galpha-o binding; 1,600 tested, 99% active;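 further: fluorescently labeled Galpha-o bound to GDP with aluminium fluoride binding biotinylated RGS beads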
# Avidin counter: interferes with biotinylated probe binding to avidin beads. shares compounds with RGS16-Gao HTS. streptavidin beads, fluorescein-biotin binding, flow cytometry. inhibition, % at 10 µM. 1,700 tested, under 10 active. AID 1783;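 active means inhibition above 50%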;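 further: median green fluorescence of gated singlet beads compared with DMSO control wells; 0% = DMSO wells and 100% = complete loss of bead fluorescence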
# RGS8-Gao single: confirmation of regulators of human RGS8-Galphao interaction; shares compounds with RGS16-Gao HTS; bead-based flow cytometry RGS8-Galphao binding, fluorescence; actives lie on both sides; binding response (% of control), % at 10 µM; 1,700 tested, 3% active; AID 1836; in the data active means binding response below about 72% or above about 130%; inactive means in between;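 further: Galphao activated as GDP AlF4 complex before binding bead RGS8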
# RGS7-Gao confirm: RGS7-Galphao interaction regulation, single point confirmation; bead-based flow cytometry RGS7-Galphao binding; actives lie on both sides; response (percent of control binding), % at 10 µM; shares compounds with RGS16-Gao HTS; 1,700 tested, 7.8% active; AID 1837; in the data active means response below about 75% or above about 130%; inactive means in between;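 further: fluorescent Galphao activated with GDP and aluminum fluoride binding bead-coupled RGS7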
# RGS16-Gao single: confirmation of regulators of human RGS16-Galphao interaction; shares compounds with RGS16-Gao HTS; response (% of control binding), % at 10 µM; bead-based flow cytometry, RGS16-Galphao binding; actives lie on both sides; 1,700 tested, 4% active; AID 1838; in the data active means response below about 74% or above about 130%; inactive means in between;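 further: Galphao activated as the GDP aluminium fluoride complex binding bead-coupled RGS16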
# RGS4-Gao single: RGS4-Galphao interaction regulation, single point confirmation. shares compounds with RGS16-Gao HTS. RGS4-Galphao binding, multiplexed bead flow cytometry; actives lie on both sides. binding response (% of control), % at 10 µM. 1,700 tested, 4% active. AID 1840; in the data active means binding response below about 74% or above about 130%; inactive means in between
# RGS19-Gao single: RGS19-Galphao interaction regulation, single point confirmation; bead-based flow cytometry RGS19-Galphao binding; actives lie on both sides; 1,700 tested, 5% active; shares compounds with RGS16-Gao HTS; response (percent of control binding), % at 10 µM; in the data active means response below about 50% or above about 160%; inactive means in between;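 further: 100% = no compound control and 0% = blank background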
# Target sequence (P09471 whole entry, looked up): as above
# Target sequence (P49795 whole entry, looked up): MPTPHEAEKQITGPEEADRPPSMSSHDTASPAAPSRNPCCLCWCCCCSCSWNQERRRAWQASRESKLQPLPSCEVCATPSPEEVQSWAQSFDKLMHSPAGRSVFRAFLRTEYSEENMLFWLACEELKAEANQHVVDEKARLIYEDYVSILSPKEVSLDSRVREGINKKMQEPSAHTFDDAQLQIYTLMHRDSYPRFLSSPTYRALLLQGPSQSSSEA
# * hit, by the source's call; i = inactive; u = inconclusive; x = no result given; [ ] = another dose, or the depositor's remark. Unless noted, how the calls were made is not given here.
SMILES,RGS7-Gao reg,RGS8-Gao,RGS4-Gao reg,RGS16-Gao HTS,GSH bead fluor,Avidin fluor,RGS4-Gao HTS,Avidin counter,RGS8-Gao single,RGS7-Gao confirm,RGS16-Gao single,RGS4-Gao single,RGS19-Gao single
O=C(CSc1nccc(=O)[nH]1)c1cc2ccccc2o1,u,96.7,97.2,93.6,x,7,x,x,x,x,x,x,x
O=C(c1ccc(S(=O)(=O)NCc2ccco2)cc1)N1CCN(Cc2ccc3c(c2)OCO3)CC1,120.1,158.3*[activator],122.0,336.4,13,8,122.0*,-1.2,100.0,96.8,99.8,98.2,100.7
CCN(CC)CCN(C(=O)Cn1nnc(-c2ccc(C)o2)n1)C(C(=O)NC(C)(C)C)c1cccs1 (stereo unspecified),106.1,100.9,102.7,104.0,12,19,x,x,x,x,x,x,x
Cc1ccc2nc(C)c3c(c2c1)SCC3,u,103.1,206.8*[activator],193.4*[activator],x,102*,x,-0.1,101.3,99.8,102.4,100.7,106.5
O=C(NC(Cc1ccccc1)C(=O)NCc1ccccn1)c1ccco1 (stereo unspecified),x,x,x,x,29,x,x,-1.2,99.6,99.7,100.6,101.4,81.3
CC1=C(C(=O)OCC2CCCO2)C(c2coc3ccccc3c2=O)C2=C(CC(C)(C)CC2=O)N1 (stereo unspecified),92.1,97.4,95.2,97.0,14,9,x,x,x,x,x,x,x
CCOc1cc(/C=N/NC(=O)c2cccnc2)ccc1OCC(=O)N1CCOCC1,104.3,100.9,101.5,100.2,11,6,x,x,x,x,x,x,x
COc1ccc(C2C(C#N)=C(N)Oc3c2sc2nc(C)cc(C)c32)cc1 (stereo unspecified),117.3,103.2,121.0,187.1*[activator],6,89*,121.0*,-0.9,101.2,101.0,99.5,102.1,104.3
CC(C)CNC(=O)c1ccccc1SCC(=O)NC12CC3CC(CC(C3)C1)C2,79.1,68.4,77.7,23.3*,15,2,77.7*,0.2,98.5,109.1,104.7,104.2,137.4
CCC12CN3CCN(CC(C3)/C1=N\NC(=O)c1ccc(F)cc1)C2,43.1*,54.6*,42.0*,38.5,13,6,x,-0.6,99.2,99.3,98.1,97.9,97.3
CC1CCCC(C)N1C(=O)CN1C(=O)C(C)(C)Oc2ccc(C(=O)NC3CCCC3)cc21 (stereo unspecified),x,x,x,x,41,x,x,-0.5,99.7,101.9,100.5,100.9,97.8
CCCOc1ccc(C2CC(=O)NC2=O)cc1 (stereo unspecified),105.6,102.8,104.6,106.6,15,11,x,x,x,x,x,x,x
COc1ccc(NC(=O)CC(=O)Nc2ccc(OC)cc2OC)c(OC)c1,173.5*[activator],99.4,114.0,110.3,31,79*,114.0*,-1.0,100.3,101.3,98.9,100.0,103.2
CCC1(C(=O)OC)CCc2c(cc(OC)c3ccccc23)C1=O (stereo unspecified),u,103.5,101.5,101.8,x,9,x,x,x,x,x,x,x
Cc1ccc(C2=C(CC(=O)O)C(=O)CC2)cc1,91.4,76.0,91.9,22.2*,7,6,91.9*,0.4,103.0,103.9,100.6,101.3,147.5
COc1cc(C(=O)OC(C)CN2CCCC2)cc(OC)c1OC (stereo unspecified),43.8*,48.6*,46.6*,42.4,25,6,x,0.2,105.0,105.2,110.7,107.1,118.1
NNc1nc2ccc(F)cc2s1,88.6,77.7,91.8,0.3*,9,8,91.8*,2.6,101.2,94.2,101.5,99.6,108.0
Cc1ccc(Cl)cc1N(CC(=O)NC1CCCCC1)S(C)(=O)=O,197.2*[activator],246.7*[activator],180.2*[activator],i,14,11,x,-2.3,102.6,107.8,104.4,102.0,106.5
CCCCn1nc2cc(C(=O)NCCc3cccs3)ccc2c1OCC,100.5,100.6,100.2,97.6,54,7,x,x,x,x,x,x,x
O=C(CN1N=C(c2ccc(Cl)cc2)CCC1=O)NCCN1CCc2ccccc2C1,4.0*,12.9*,14.5*,-2.4*,12,-5,x,-1.3,109.8,106.4,115.8,107.1,135.2
COc1cccc2cc(C(C)=O)oc12,95.5,96.7,99.5,111.9,20,8,x,x,x,x,x,x,x
COC(=O)c1ccc2c(=O)[nH]c(CSc3nnc(C(F)(F)F)n3C)nc2c1,90.2,81.3,90.3,15.5*,4,6,90.3*,2.9,102.8,100.0,105.9,104.4,99.6
CN1CCN(Cc2cc(=O)oc3ccc(Cl)cc23)CC1,103.3,100.2,105.0,103.5,7,8,x,x,x,x,x,x,x
O=C1[C@@H]2[C@@H]3C[C@@H]([C@H]4ON=C(c5ccc(Cl)cc5)[C@@H]34)[C@@H]2C(=O)N1C1CCCCC1,99.6,102.4,100.5,101.5,20,14,x,x,x,x,x,x,x
CN1CCN(NC(=O)c2cc([N+](=O)[O-])cc([N+](=O)[O-])c2)CC1,109.0,111.0,111.1,110.7,25,13,x,x,x,x,x,x,x
SMILES,RGS7-Gao reg,RGS8-Gao,RGS4-Gao reg,RGS16-Gao HTS,GSH bead fluor,Avidin fluor,RGS4-Gao HTS,Avidin counter,RGS8-Gao single,RGS7-Gao confirm,RGS16-Gao single,RGS4-Gao single,RGS19-Gao single
CC(C)COc1ccc2[nH]c3c(c2c1)CCCC3=O,102.7,121.0,117.9,336.0*[activator],9,12,117.9*,0.5,104.6,105.1,102.8,101.1,97.1
NC(=O)CSc1nnc(-c2ccc(S(=O)(=O)N3CCCCC3)cc2)n1-c1ccccc1,111.1,114.1,124.8,334.5*[activator],17,11,124.8*,1.1,105.7,98.1,106.3,105.0,104.7
CNC(=O)c1ccsc1NC(=O)c1coc2ccccc2c1=O,-6.6*,12.0*,9.9*,1.6*,18,-1,x,-0.2,100.2,89.5,98.6,92.7,77.7
COc1ccc(-c2cnnn2-c2ccc(NC(=O)c3ccc(S(=O)(=O)N4CCCCC4)cc3)cc2)cc1,21.3*,25.1*,22.2*,14.2,10,-2,x,0.3,99.9,98.8,98.0,98.8,103.4
COc1cscc1C(N)=O,u,99.8,104.2,101.7,x,9,x,x,x,x,x,x,x
O=c1cc(C(F)(F)C(F)F)oc2ccccc12,x,x,x,x,39,x,x,1.0,97.4,96.3,97.0,98.1,106.5
Cc1ccc(CNC(=O)C2CCCN(S(=O)(=O)c3c(C)noc3/C=C/N(C)C)C2)cc1 (stereo unspecified),u,100.3,100.0,98.4,x,9,x,x,x,x,x,x,x

# High-throughput results (PubChem)
